For 16 sequences, PBM binding z-score results are on record in the supplement of paper PMC6555819.

What all share (test): PBM binding z-score (relative to random genomic background probes); higher = stronger binding; sequences stand for … in GC…GCGATTGACAGCGTAGAATGAAGG
The test system of experiment [1] is RARb homodimer (NR concentration 270 nM). In short, it runs like this:
(§1)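 Scanned fluorescence from custom Agilent 4×180K protein-binding microarrays was regression-normalized. Binding z-scores use random background probes as reference. Ligand-free nuclear receptor dimers were incubated on the arrays for 1 h and detected with antibodies against each partner (one per run).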

The subject of experiment [2] is RARg:RXRa (NR concentration 270 nM, RXRa partner concentration 90 nM). In outline:
as §1

Experiment [3] deals with RARg homodimer (NR concentration 270 nM). In outline: as §1
Experiment [4] has as its system RXRa DBDmut IVT, anti-RXR (DBD mutation: RXRa K156A/R161A, NR concentration 90 nM). In short, it runs like this:
as §1

Experiment [5] deals with RXRa homodimer (NR concentration 180 nM). In outline:
as §1

The test system of experiment [6] is THRa:RXRa (NR concentration 90 nM, RXRa partner concentration 90 nM). In short, it runs like this: as §1
The test system of experiment [7] is THRa homodimer (NR concentration 90 nM). In outline: as §1
In experiment [8] the test system is VDR:RXRa (NR concentration 270 nM, RXRa partner concentration 90 nM). In short, it runs like this: as §1
The subject of experiment [9] is VDR homodimer (NR concentration 270 nM). In short, it runs like this:
as §1

ATATGGAGGTTACATCCGGGTCATTCAGGCTATG: the PBM binding z-score in [1] was determined as 3.23; in experiment [2], 4.87; in [3], 2.66; in experiment [4], 1.17; in experiment [5], 4.23; in [6] it was 4.11. Also, the figures for the PBM binding z-score in experiment [7], in experiment [8] and in experiment [9] were 2.74, 5.05 and 3.3, respectively.

As for CGTCCAAAGTCAGAGAGGTCAGTGAATGCCGAGT, the PBM binding z-score in experiment [1] came out at 4.21; in experiment [2], 2.98; in [3] it was 3.26; in experiment [4], 1.16; in experiment [5], 2.65; in experiment [6], 2.72. Moreover, the results for the PBM binding z-score in experiment [7], in [8] and in experiment [9] were 0.954, 4.38 and 2.12, respectively.

Consider ATATGTATGTTAGCTGGGGTCATTCAGACTAGGC, for which the PBM binding z-score in experiment [1] was determined as 3.35; in experiment [2], 3.62; in [3] it was 2.31; in experiment [4], 2.11; in [5] it was 5.39; in experiment [6] it was 4.27. Further, the PBM binding z-score stood at 2.96 in experiment [7], 5.07 in experiment [8] and 4.67 in experiment [9].

For the sequence CCTATTGGGCCAAGGTCATTGATCAGTCAAAGCA, the PBM binding z-score in experiment [1] was determined as 3.15; in [2], 3.81; in experiment [3], 3.22; in experiment [4] it was 1.62; in experiment [5], 3.07; in [6], 3.6. Also, the PBM binding z-score came to 2.3 in experiment [7], 3.29 in experiment [8] and 3.13 in experiment [9].

As to CGTCCTAGGTCAAGGTCAGTGAAAGAGACTCGAA, the PBM binding z-score in [1] came out at 4.34; in [2] it was 5.41; in experiment [3] it was 6.43; in experiment [4], 2.02; in [5] it was 4.55; in experiment [6] it was 3.82. The results for the PBM binding z-score in experiment [7], in experiment [8] and in experiment [9] were 2.95, 3.2 and 1.93, respectively.

In the case of CGAACGAGGGCATGAGTTGATTGCAAATGCCGAT, the PBM binding z-score in experiment [1] worked out at 0.769; in experiment [2], 1.29; in [3] it was 1.48; in experiment [4], 2.73; in [5] it was 0.985; in experiment [6], 1.22. In addition, the PBM binding z-score in experiment [7] was -0.209; in experiment [8], 1.66; in [9], 1.94.

For CCTAGTTGGTCAAGGTTACACACGCTATAGGTAC, the PBM binding z-score in experiment [1] came out at 2.15; in experiment [2] it was 1.49; in experiment [3], 1.86; in experiment [4] it was 1.24; in [5], 1.48; in experiment [6], 2.16. Further, the PBM binding z-score in [7] is 1.78; in [8], 1.5; in [9] it was 1.42.

For CGAACGAGCGCATGAGTTGATAGCAAATGCCGAT, the PBM binding z-score in experiment [1] was -0.651; in experiment [2], -0.0221; in [3], -0.247; in experiment [4] it was 0.162; in experiment [5], -0.236; in experiment [6], -0.516. Besides, the PBM binding z-score was -0.891 in [7], -0.307 in [8] and -0.0717 in experiment [9].

Regarding TCATATAGGTAAATGCTAGGTGCAAGTCCGATCT, the PBM binding z-score in experiment [1] is -0.219; in experiment [2] it was 0.325; in [3] it was 0.13; in experiment [4], 1.51; in experiment [5], 0.838; in [6] it was 0.121. Further, the PBM binding z-score in experiment [7] is 0.135; in [8] it was 0.809; in experiment [9], 0.597.

Regarding TCTGGTAGATCAATAGAGGTTAAGAAAGTGCGCT, the PBM binding z-score stood at 1.43 in [1]; 0.787 in experiment [2]; 0.391 in experiment [3]; 0.698 in experiment [4]; 1.48 in experiment [5]; 2.22 in experiment [6]. For the same sequence, the PBM binding z-score in experiment [7] was -0.138; in [8] it was 1.87; in experiment [9], 0.435.

Take ATCTCTAGGCAAAGATAGTTCAGTGAATGCAAAT: the PBM binding z-score is 0.533 in experiment [1]; 0.288 in experiment [2]; 0.586 in experiment [3]; -0.0612 in [4]; -0.0781 in [5]; 0.0396 in experiment [6]. The PBM binding z-score is -0.577 in [7], -0.11 in [8] and 0.0259 in [9].

Turning to CCGAATGGGGCAGAAAGGTTACCATACCATCCGG, the PBM binding z-score in experiment [1] was 2.38; in experiment [2], 1.8; in experiment [3], 1.36; in experiment [4], -0.766; in experiment [5], 1.91; in [6], 1.07. The PBM binding z-score is -0.641 in experiment [7] and -0.0198 in [9].

For the sequence TAGCCTAGGTCATGCCGGCCAGTATAGTGTCGGC, the PBM binding z-score in [1] was 2.79; in experiment [2] it was 3.6; in experiment [3] it was 3.93; in experiment [4], 0.522; in experiment [5], 2.62; in experiment [6], 2.72. For the same sequence, the PBM binding z-score in [7] came out at 0.854; in experiment [8], 1.95; in experiment [9] it was 0.14.

Take ATATATAGGTTACATCCGGGTCATTCAGGCTATG: the PBM binding z-score in experiment [1] was 3.34; in experiment [2], 4.2; in experiment [3], 2.64; in experiment [4], 1.57; in [5], 3.51; in experiment [6] it was 4.03. For the same sequence, the PBM binding z-score in experiment [7] worked out at 2.74; in [8], 4.58; in experiment [9] it was 3.65.

Turning to TCGAGTAGGTTACCAATGGGGCATACAGCTTTCT, the PBM binding z-score was 0.633 in [1]; 1.41 in experiment [2]; 0.627 in experiment [3]; 0.223 in experiment [4]; 1.01 in experiment [5]; 0.248 in experiment [6]. Also, the PBM binding z-score is -0.753 in experiment [7] and -0.212 in [9].

As to ACTATTAGTTGACTTAGGGCCACCGATACGACGC, the PBM binding z-score is 0.765 in experiment [1]; 0.549 in [2]; 0.739 in experiment [3]; 0.785 in experiment [4]; 0.774 in experiment [5]; 2.48 in [6]. Moreover, the PBM binding z-score in [7] was determined as 0.956; in [9], 0.47.
